Compound activity from PubChem.
Most compounds without a hit are left out; they make up all but 7% or so of the library.
DRD3 agonist: agonists of human D3 dopamine receptor; 0.58% of 410,000 active; AID 652048; D3R DiscoveRx beta-arrestin cells, luminescence, 90 min; max activation, %; in the data active = max activation above about 30%
Target sequence (P35462 whole entry, looked up): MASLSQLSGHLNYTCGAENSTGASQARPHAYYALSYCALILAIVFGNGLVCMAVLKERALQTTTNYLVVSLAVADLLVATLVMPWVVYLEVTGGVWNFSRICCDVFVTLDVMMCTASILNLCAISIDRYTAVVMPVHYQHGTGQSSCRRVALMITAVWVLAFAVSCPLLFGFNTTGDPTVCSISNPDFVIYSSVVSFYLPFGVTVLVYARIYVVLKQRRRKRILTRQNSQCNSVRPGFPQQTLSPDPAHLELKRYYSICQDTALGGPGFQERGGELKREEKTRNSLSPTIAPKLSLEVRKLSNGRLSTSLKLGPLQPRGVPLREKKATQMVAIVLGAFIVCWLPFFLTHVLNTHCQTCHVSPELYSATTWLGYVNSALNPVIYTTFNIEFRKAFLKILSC
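Agonist-mode cell screen: cells plated at 1500/well and incubated overnight at 37 °C, then exposed to library compounds for 90 min at 37 °C. Detection reagent was added for 30–60 min at room temperature, and luminescence was read.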
a7 integrin act: activators of alpha7 integrin expression for muscular dystrophy; Potency, µM (series often up to 38.3 µM), usual class: activators; 0.064% of 350,000 active; alpha7betagal myoblasts, beta-gal FDG fluorescence, 48 h; note: nearly all actives have a fitted effect of over 60% in size
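alpha7betagal+/- myoblasts (passage 13, 250/well) treated 48 h at 37C with compounds at 1:260 dilution of DMSO stock. Lysed, then beta-galactosidase activity read as FDG fluorescence (ex 480/em 540) after 30 min, with pre-read for autofluorescence.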
D3 antag: D3 dopamine receptor (human) antagonism | P35462 | D3R cells, DiscoveRx beta-arrestin luminescence, antagonist mode; active compounds read low | max response, negative = inhibition, % | 2.5% of 360,000 active; in the data active = max response below about -50%; inconclusive = no clear call, values can overlap the other calls
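Cells plated overnight at 1500 cells/well, then exposed to library compounds with dopamine controls for 90 minutes at 37 degrees C. DiscoveRx reagent added for 30–60 minutes at room temperature; luminescence read, quantitative HTS format.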
IL-1B inflam inh: inflammasome signaling inhibition, IL-1 beta readout | THP-1 LPS/ATP IL-1B secretion, AlphaLISA, 16 h; active compounds read low | activity change, % at 57.5 µM | 4.7% of 360,000 active | AID 743279; in the data active = activity change below about -50%; inconclusive = mostly about -30% to -49%
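Secreted IL-1B measured by AlphaLISA bead assay after 16 h compound exposure of THP-1 cells; compounds (final up to 57.5 uM) added 1 h before LPS (250 ng/mL) and ATP (1.25 mM) stimulation; lower signal means less secretion.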
ATXN viability: cell viability loss in ATXN counter-screen; S2 cells (HEK-293 line with an ATXN2-luciferase reporter) viability, CellTiter-Fluor protease fluorescence, 24 h; Potency, µM (top dose mostly 56.7 µM), usual class: cytotoxic; 0.49% of 400,000 active; AID 651635; note: nearly all actives have a fitted effect of over 40% in size
ATXN2 expr inh: inhibitors of ATXN2 expression | HEK-293 ATXN2-luciferase reporter, luminescence, 24 h | Potency, µM (highest dose often 57 µM), usual class: inhibitors | 0.72% of 360,000 active | AID 1745845; note: nearly all actives have a fitted effect of over 55% in size
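ATXN2-luciferase reporter cells (luciferase flanked by upstream and downstream ATXN2 gene portions) were treated 24 h at 37 °C with compounds at up to 57 uM. SteadyGlo luminescence gave expression; GF-AFC fluorescence gave viability.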
Hits are given with their value; n = inactive; u = inconclusive; x = no result given; ! = not confirmed by another sample; [ ] = remark or other dose. Unless noted, calls come from the whole dose curve; as a rule, active = well fitted curve in the direction sought with a large enough effect; inconclusive = small, poorly fitted or top-dose-only effect, or another doubt; inactive = no such curve, though single readings can be large; an effect the other way counts as inactive or inconclusive.

SMILES	DRD3 agonist	a7 integrin act	D3 antag	IL-1B inflam inh	ATXN viability	ATXN2 expr inh
COc1ccc(C(=O)Nc2ccc(OCc3ccccc3)cc2)cc1[N+](=O)[O-]	n	n	n	n	x	x
Nc1ccc(C(=O)N/N=C/c2ccccc2)cc1	n	n	n	n	u	n
CC(SC#N)C(=O)C12CC3CC(CC(C3)C1)C2 (centres undefined)	n	n	n	-96	n	n
C[C@@H]1C=C[C@](Cc2ccccc2)(C(=O)O)N1C(=O)c1ccccc1	n	n	n	n	n	n
COc1cc2c(cc1OC)CN(Cc1cc(=O)oc3cc(C)c(Cl)cc13)CC2	n	n	n	n	n	n
O=C(C=P(c1ccccc1)(c1ccccc1)c1ccccc1)c1ccccc1-c1ccccc1C(=O)C=P(c1ccccc1)(c1ccccc1)c1ccccc1	n	n	-89.1	u	x	u
CCc1ccc(C(=O)Cn2ncc(Cl)c(Cl)c2=O)cc1	n	n	n	-116	u	u
CCOC(=O)n1c(=O)oc2ccccc21	n	n	n	n	n	n
CC1(CCc2ccc3c(c2)OCO3)NCCc2c1[nH]c1ccccc21 (centres undefined)	n	n	n	-57	u	x
COc1ccc(-c2[nH]c3ccccc3c2SCCNC(=O)c2cc(OC)c(OC)c(OC)c2)cc1	n	x	x	x	u	n
C=CCNC(=S)N1CCN(c2ccccc2Cl)CC1	n	n	n	n	n	x
N#CCSc1nnc(Cc2cccc3ccccc23)n1C1CCCCC1	n	n	n	-65	n	n
O=C(CCl)c1ccc(Cc2ncc(C(F)(F)F)cc2Cl)s1	n	n	n	-104	x	u
Cc1ccc2c(c1)C(=O)N1[C@H]3c4cc(C)ccc4OC[C@@H]3[C@H](c3ccccc3)[C@]1(C)C(=O)N2	n	n	n	-53	u	n
O=C(Cc1csc2ccccc12)NCc1ccc(F)cc1	n	x	x	x	x	x
Cc1ccccc1CS(=O)(=O)CCC(=O)NCCCN1CCN(c2ccccc2F)CC1	n	n	-59.6	n	n	n
O=C(COC(=O)c1ccc([N+](=O)[O-])cc1)Nc1cccnc1Cl	n	n	n	n	n	n
O=[N+]([O-])c1cccc(/C=N/n2cnnc2)c1	n	n	n	n	n	n
CCc1cccc2c(N=O)c(O)[nH]c12	n	n	n	-64	n	n
Cc1ccc2cc(CN(Cc3ccc(F)cc3)Cc3nnnn3C3CCCC3)c(=O)[nH]c2c1	n	n	n	-61.2	x	u
COc1ccccc1NS(=O)(=O)c1cccc(C(=O)NNC(=O)c2ccc(Cl)nc2)c1	n	n	n	n	n	n
Cn1c(Cc2csc(N)n2)nnc1SCC(=O)NC1CCCCC1	n	n[1.53 µM]	-57	n	n	n
Cc1c(C(=O)N2CCCCC2)sc2ncnc(NCCN(C)C)c12	x	x	x	x	n	x
O=C(CCS(=O)(=O)c1ccc(Cl)cc1)Nc1nnc(-c2cccs2)o1	n	n	n	n	n	n
COc1ccc(Oc2nccc(-c3ccc(Cl)cc3)n2)cc1	n	n	n	n	n	n
SMILES	DRD3 agonist	a7 integrin act	D3 antag	IL-1B inflam inh	ATXN viability	ATXN2 expr inh
CC1=CC2=NC(=O)/C(=C\c3cccn3CCOc3ccc(C)c(C)c3)C(=N)N2O1	n	n	n	-60.2	n	n
O=C1CC(c2ccccc2)=NN1c1ccccc1	n	u	n	-82.4	n	n
N=c1c2ccccc2nc2n1CCCCCCCCCCC2	n	n	n	-87	u	u
O=S(=O)(/N=C(\Sc1ccc(Cl)cc1)c1ccccc1)c1ccccc1	n	n	n	-113	n	n
CN(CCc1ccccc1)C1CCCN(S(=O)(=O)c2cccc(F)c2)C1 (centres undefined)	n	n	-63	n	n	n
CC(=O)N1CCC(C(=O)N2CCN(S(=O)(=O)c3ccc(Cl)s3)CC2)CC1	n	n	n	n	n	n
COc1ccc(NC2=NCCCCC2)cc1	n	n	n	n	n	n
O=C(C[C@@H]1C/C=C\C[C@@H](Cc2ccc(F)cc2)C(=O)OC[C@H]2CCCN2C1=O)N[C@H](CO)Cc1ccccc1	n	n	n	n	n	n
COc1cc(/C=C2\SC(N3CCc4ccccc4C3)=NC2=O)cc(OC)c1OC	n	n	n	-67	n	n
O=S(=O)(c1ccc(-c2csc(=Nc3ccc(F)cc3)n2CCCCCCO)cc1)N1CCCC1	n	x	x	x	u	32µM
O=C1C(Cl)=C(N2CCC(C(=O)O)CC2)C(=O)c2ccccc21	n	u	-53.3	n	n	25.1µM
CCCCN(CCCC)C(=S)[S-].CCCCN(CCCC)C(=S)[S-].[Zn+2]	n	x	x	x	8.91µM	x
N=C(N)SCCN	n	x	n	n	n	n
Cc1ccc(C(=O)NCCSc2ccc(Cl)cc2)cc1S(=O)(=O)Nc1ccccc1	n	n	n	-93	n	n
Fc1ccc2[nH]c3c(N4CCc5ccccc5C4)ncnc3c2c1	n	n	n	u	u	u
COc1ccc(Cn2nnnc2CN(Cc2cc3ccc(C)cc3[nH]c2=O)C2CCCC2)cc1	n	n	n	n	n	n
COC(=O)c1c(-c2ccc(Cl)cc2)noc1N1CCN(c2ccc(C(C)=O)cc2)CC1	n	x	x	x	n	n
C[C@H](CO)N1C[C@H](C)[C@H](CN(C)Cc2ccncc2)OCc2ccccc2-c2c(n(C)c3ccccc23)C1=O	n	n	n	n	u	n
Cc1cc(SCC(=O)NCc2ccccc2)nc(=O)[nH]1	n	x	x	x	n	n
Fc1ccc(CN2CCCN(Cc3nc(-c4ccc5c(c4)OCO5)no3)CC2)cc1	n	n	n	n	u	x
CS(=O)(=O)c1ncc(Cl)c(C(=O)Nc2ccc3ccccc3c2)n1	n	n	-117	-99	20µM	u
COc1ccccc1NC(=S)N/N=C/c1ccc(O)cc1	n	n	n	-100.6	n	n
CC(=O)c1ccc(C(=O)N(CCN(C)C)c2nc3c(Cl)cccc3s2)cc1	n	n	n	n	n	n
O=C(CCNC(=O)c1ccccc1Cl)Nc1nc(-c2ccc(F)cc2)cs1	n	n	n	-68.6	n	n
CCOC(=O)c1c(-c2ccccc2)csc1NC(=O)c1cccc(N2C(=O)CCC2=O)c1	61.7	n	n	n	n	n
O=C1CCN(CCc2ccccc2)CCN1[C@H](CSc1ccccc1)Cc1ccccc1	n	n	n	-64	u	n
NS(=O)(=O)c1ccc(NNC(=O)c2ccc(Br)o2)c([N+](=O)[O-])c1	n	n	-65	u	u	n
Cc1nc2c(c(C)nn2-c2ccccc2)c(C)c1CCC(=O)Nc1ccc(CN2CCCC2)cc1	n	n	n	-97	u	u
